From ChEMBL document CHEMBL1157539, “Thousands of chemical starting points for antimalarial lead identification” (Nature, 2010)

Assays:
Type in all cases: functional
Plasmodium falciparum [1] = assay: GSK_TCMDC: Inhibition of Plasmodium falciparum 3D7 in whole red blood cells, using parasite LDH activity as an index of growth. Test compounds present at 2uM
Plasmodium falciparum [2] = assay: GSK_TCMDC: Inhibition of Plasmodium falciparum Dd2 in whole red blood cells, using parasite LDH activity as an index of growth. Test compounds present at 2uM
HepG2 = assay: GSK_TCMDC: Percent inhibition of human HepG2 cell line. Test compounds present at 10uM.

CCNCc1ccc(-c2cc3ncnc(Nc4ccc(OCc5cccc(F)c5)c(Cl)c4)c3s2)[nH]1
Inhibition (Plasmodium falciparum [1]): 100%
Inhibition (Plasmodium falciparum [2]): 74%
Inhibition (HepG2): 22%

COc1ccc(C2=C(Nc3ccc4oc5ccccc5c4c3)c3ccccc3C2=O)cc1
Inhibition (Plasmodium falciparum [1]): 93%
Inhibition (Plasmodium falciparum [2]): 92%
Inhibition (HepG2): 9%

CC(=O)N(C)c1cccc(C(=O)Nc2ccc(-c3cccc(-c4nc5cccc(C)c5[nH]4)c3)cc2)c1
Inhibition (Plasmodium falciparum [1]): 97%
Inhibition (Plasmodium falciparum [2]): 68%
Inhibition (HepG2): 86%

O=C(O)C(F)(F)F.OC1(c2ccccc2)CCN(Cc2cccc(-c3c[nH]c4nc(NC5CCCC5)ncc34)c2)C1 (configuration not stated)
Inhibition (Plasmodium falciparum [1]): 92%
Inhibition (Plasmodium falciparum [2]): 31%
Inhibition (HepG2): 42%

CC(C)n1nc(C(=O)N2CCN(c3ccccc3)CC2)c2ccccc2c1=O
Inhibition (Plasmodium falciparum [1]): 96%
Inhibition (Plasmodium falciparum [2]): 3%
Inhibition (HepG2): 34%

CC(C)(CNC(=O)/C=C/c1ccc(C(F)(F)F)cc1)CNc1cc(=O)c2ccccc2[nH]1
Inhibition (Plasmodium falciparum [1]): 95%
Inhibition (Plasmodium falciparum [2]): 27%
Inhibition (HepG2): 0%

Nc1nc(N)c2cc(C#Cc3ccc(-c4ccccc4)cc3)ccc2n1
Inhibition (Plasmodium falciparum [1]): 94%
Inhibition (Plasmodium falciparum [2]): 3%
Inhibition (HepG2): 20%

CC(=O)N(C)c1cccc(C(=O)Nc2cccc(-c3cccc(-c4nc5cccc(C)c5[nH]4)c3)c2)c1
Inhibition (Plasmodium falciparum [1]): 89%
Inhibition (Plasmodium falciparum [2]): 41%
Inhibition (HepG2): 15%

CCN(CC)S(=O)(=O)c1ccc(CCOCCCCCNCC(O)c2cc(Cl)c(N)c(Cl)c2)s1.O=C(O)/C=C/C(=O)O (configuration not stated)
Inhibition (Plasmodium falciparum [1]): 96%
Inhibition (Plasmodium falciparum [2]): 80%
Inhibition (HepG2): 35%

Nc1ncc(-c2ccsc2)c2ccc(-c3ccc4cn[nH]c4c3)cc12
Inhibition (Plasmodium falciparum [1]): 95%
Inhibition (Plasmodium falciparum [2]): 41%
Inhibition (HepG2): 18%

CCn1c(C(C)C)cc2c3c(N)nc(N)nc3ccc21
Inhibition (Plasmodium falciparum [1]): 92%
Inhibition (Plasmodium falciparum [2]): 0%
Inhibition (HepG2): 67%

CCc1cn2c3c(cc(C(=O)N[C@@H](Cc4ccccc4)[C@H](O)CNCc4ccccc4)cc13)N(C)S(=O)(=O)CC2.O=CO
Inhibition (Plasmodium falciparum [1]): 98%
Inhibition (Plasmodium falciparum [2]): 99%
Inhibition (HepG2): 3%

C[C@H](NC(=O)c1cc(-c2ccc(C(C)(C)C)cc2)no1)C(=O)O.C[C@H](NC(=O)c1conc1-c1ccc(C(C)(C)C)cc1)C(=O)O
Inhibition (Plasmodium falciparum [1]): 91%
Inhibition (Plasmodium falciparum [2]): 97%
Inhibition (HepG2): 31%

COc1ccc2nccc([C@@H](O)CN3CCC(NCc4nc5c(OCc6ccccc6)cccc5[nH]4)CC3)c2c1.O=C(O)C(=O)O
Inhibition (Plasmodium falciparum [1]): 100%
Inhibition (Plasmodium falciparum [2]): 34%
Inhibition (HepG2): 6%

CCN(CCCN1CCCCC1)c1cc(C)nc(Nc2cccc3c2CCCC3)n1.O=C(O)C(F)(F)F
Inhibition (Plasmodium falciparum [1]): 92%
Inhibition (Plasmodium falciparum [2]): 46%
Inhibition (HepG2): 60%

CC(C)(C)c1ccc(CN2CCCCC(NC(=O)c3cc(-c4cccc(Cl)c4)cs3)C2)cc1.O=C(O)C(F)(F)F (configuration not stated)
Inhibition (Plasmodium falciparum [1]): 96%
Inhibition (Plasmodium falciparum [2]): 60%
Inhibition (HepG2): 11%

COc1ccc(-c2cccc(NC(=O)c3cccc(Cl)c3)c2)cc1CN1CCCN(C)CC1.O=C(O)C(F)(F)F
Inhibition (Plasmodium falciparum [1]): 100%
Inhibition (Plasmodium falciparum [2]): 99%
Inhibition (HepG2): 20%

Cc1cccc(CNc2nc(C)cc(NCCC(=O)NCCOc3ccccc3)n2)c1.O=C(O)C(F)(F)F
Inhibition (Plasmodium falciparum [1]): 98%
Inhibition (Plasmodium falciparum [2]): 14%
Inhibition (HepG2): 18%

OC(Cn1ccnc1)(c1ccc(Cl)cc1Cl)C1CCCCC1 (configuration not stated)
Inhibition (Plasmodium falciparum [1]): 98%
Inhibition (Plasmodium falciparum [2]): 58%
Inhibition (HepG2): 7%

CCOc1cc(C2C(C(=O)OC(C)C)=C(C)NC3=C2C(=O)CC(c2ccc(Cl)cc2)C3)ccc1OC(C)=O (configuration not stated)
Inhibition (Plasmodium falciparum [1]): 90%
Inhibition (Plasmodium falciparum [2]): 20%
Inhibition (HepG2): 16%

CCOc1cc(C)ccc1C1CCN(CCCCNC(=O)c2nc(-c3ccc(C(F)(F)F)cc3)[nH]c2C)CC1.Cl
Inhibition (Plasmodium falciparum [1]): 100%
Inhibition (Plasmodium falciparum [2]): 98%
Inhibition (HepG2): 30%

Cc1cc(OCc2ccccc2)c(OCc2ccccc2)cc1C(O)CN(C)Cc1ccccc1.Cl (configuration not stated)
Inhibition (Plasmodium falciparum [1]): 96%
Inhibition (Plasmodium falciparum [2]): 87%
Inhibition (HepG2): 14%

O=C(Nc1ccc(Cl)cc1)c1ccc(CN2CCCN(Cc3ccc(F)cc3)CC2)cc1.O=C(O)C(F)(F)F
Inhibition (Plasmodium falciparum [1]): 91%
Inhibition (Plasmodium falciparum [2]): 8%
Inhibition (HepG2): 48%

O=C(/C=C/c1ccc(Cl)c(Cl)c1)NCCCCCN1CCC(CCNC(=O)/C=C/c2ccccc2F)CC1
Inhibition (Plasmodium falciparum [1]): 94%
Inhibition (Plasmodium falciparum [2]): 1%
Inhibition (HepG2): 47%

CCc1ccccc1N1CCN(CCCCNC(=O)c2ccc(NC(=O)c3ccc(Cl)cc3)cc2)CC1
Inhibition (Plasmodium falciparum [1]): 96%
Inhibition (Plasmodium falciparum [2]): 4%
Inhibition (HepG2): 21%

COc1ccccc1Oc1c(N(C)S(=O)(=O)c2ccc(C(C)C)cc2)nc(C(F)(F)F)nc1N(C)S(=O)(=O)c1ccc(C(C)C)cc1
Inhibition (Plasmodium falciparum [1]): 94%
Inhibition (Plasmodium falciparum [2]): 98%
Inhibition (HepG2): 4%

CCc1c(C(=O)NC2CCC(N3CCC(c4ccccc4OC)CC3)CC2)[nH]c2ccc(Br)cc12 (configuration not stated)
Inhibition (Plasmodium falciparum [1]): 100%
Inhibition (Plasmodium falciparum [2]): 98%
Inhibition (HepG2): 85%

CCN1CCC(N(Cc2ccc(-c3ccc(C(F)(F)F)cc3)cc2)C(=O)Cn2nc(C)c(=O)cc2SCc2ccc(F)cc2)CC1.O=C(O)C(O)C(O)C(=O)O
Inhibition (Plasmodium falciparum [1]): 94%
Inhibition (Plasmodium falciparum [2]): 94%
Inhibition (HepG2): 77%

CC1(C)N=C(N)N=C(N)N1c1cccc(C(F)(F)F)c1.Cl
Inhibition (Plasmodium falciparum [1]): 95%
Inhibition (Plasmodium falciparum [2]): 68%
Inhibition (HepG2): 60%

COc1ccc(CN2CCCC(OC(c3ccc(F)cc3)c3ccc(F)cc3)C2)c(O)c1 (configuration not stated)
Inhibition (Plasmodium falciparum [1]): 100%
Inhibition (Plasmodium falciparum [2]): 99%
Inhibition (HepG2): 16%

COc1ccc2nccc([C@@H](O)CN3CCC(NCc4cc5c(Cl)cccc5[nH]4)CC3)c2c1.O=C(O)C(=O)O
Inhibition (Plasmodium falciparum [1]): 100%
Inhibition (Plasmodium falciparum [2]): 74%
Inhibition (HepG2): 40%

O=C(NCCc1ccccc1)N(Cc1ccccc1-c1ccc(CNC2CCCC2)cc1)C1CCN(Cc2ccccc2)CC1.O=C(O)C(F)(F)F
Inhibition (Plasmodium falciparum [1]): 96%
Inhibition (Plasmodium falciparum [2]): 95%
Inhibition (HepG2): 96%

NC1CCCN(Cc2ccc(-c3ccc(-c4nc5ccccc5[nH]4)s3)cc2)C1.O=C(O)C(F)(F)F (configuration not stated)
Inhibition (Plasmodium falciparum [1]): 100%
Inhibition (Plasmodium falciparum [2]): 99%
Inhibition (HepG2): 40%

COc1ccc2nccc([C@@H](O)CN3CCC(NC(=O)c4cc5c(F)cc(F)cc5[nH]4)CC3)c2c1.CS(=O)(=O)O
Inhibition (Plasmodium falciparum [1]): 100%
Inhibition (Plasmodium falciparum [2]): 98%
Inhibition (HepG2): 33%
